Data on seven compounds can be found in ChEMBL document CHEMBL2218924, “A broad activity screen in support of a chemogenomic map for kinase signalling research and drug discovery” (Biochem J, 2013).

Test [1] deals with Vascular endothelial growth factor receptor 3 (Homo sapiens) (UniProt P35916). The settings on record: at 10 µM.
Test [2] concerns the target Macrophage colony-stimulating factor 1 receptor (Homo sapiens) (UniProt P07333). The settings on record: at 1 µM.
The target is the same in test [3]. The settings on record: at 10 µM.
Test [4] has as its target Tyrosine-protein kinase Fyn (Homo sapiens) (UniProt P06241). The settings on record: at 10 µM.
Test [5] deals with T1, Mitogen-activated protein kinase kinase kinase kinase 2 (Homo sapiens) (UniProt Q12851).
T1 sequence (whole entry): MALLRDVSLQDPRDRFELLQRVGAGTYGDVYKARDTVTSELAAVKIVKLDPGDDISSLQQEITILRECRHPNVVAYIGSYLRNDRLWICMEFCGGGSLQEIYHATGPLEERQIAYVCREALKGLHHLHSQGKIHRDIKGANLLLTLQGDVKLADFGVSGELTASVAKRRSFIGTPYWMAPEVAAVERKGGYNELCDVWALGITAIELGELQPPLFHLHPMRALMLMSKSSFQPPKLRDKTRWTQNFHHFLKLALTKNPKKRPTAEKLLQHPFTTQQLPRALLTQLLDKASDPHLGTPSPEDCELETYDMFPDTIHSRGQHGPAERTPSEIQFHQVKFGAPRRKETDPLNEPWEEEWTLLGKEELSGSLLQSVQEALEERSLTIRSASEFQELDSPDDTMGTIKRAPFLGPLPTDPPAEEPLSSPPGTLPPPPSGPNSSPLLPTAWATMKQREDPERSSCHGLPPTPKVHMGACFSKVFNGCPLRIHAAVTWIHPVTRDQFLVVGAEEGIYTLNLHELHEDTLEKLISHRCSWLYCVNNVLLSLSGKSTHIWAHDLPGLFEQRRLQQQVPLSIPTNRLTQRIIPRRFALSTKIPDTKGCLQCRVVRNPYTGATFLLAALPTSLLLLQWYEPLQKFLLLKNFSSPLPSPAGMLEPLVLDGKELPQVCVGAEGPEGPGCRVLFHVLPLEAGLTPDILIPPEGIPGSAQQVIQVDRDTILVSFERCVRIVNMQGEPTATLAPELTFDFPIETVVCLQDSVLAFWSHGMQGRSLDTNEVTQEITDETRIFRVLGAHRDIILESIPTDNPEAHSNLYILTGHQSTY
The following applies: at 1 µM.

Test [6] deals with T1, Mitogen-activated protein kinase kinase kinase kinase 2 (Homo sapiens). The settings on record: at 10 µM.
For test [7], the target named is G protein-coupled receptor kinase 6 (Homo sapiens) (UniProt P43250). The settings on record: at 10 µM.
Test [8] has as its target T2, Rhodopsin kinase GRK7 (Homo sapiens) (UniProt Q8WTQ7).
T2 sequence (whole entry): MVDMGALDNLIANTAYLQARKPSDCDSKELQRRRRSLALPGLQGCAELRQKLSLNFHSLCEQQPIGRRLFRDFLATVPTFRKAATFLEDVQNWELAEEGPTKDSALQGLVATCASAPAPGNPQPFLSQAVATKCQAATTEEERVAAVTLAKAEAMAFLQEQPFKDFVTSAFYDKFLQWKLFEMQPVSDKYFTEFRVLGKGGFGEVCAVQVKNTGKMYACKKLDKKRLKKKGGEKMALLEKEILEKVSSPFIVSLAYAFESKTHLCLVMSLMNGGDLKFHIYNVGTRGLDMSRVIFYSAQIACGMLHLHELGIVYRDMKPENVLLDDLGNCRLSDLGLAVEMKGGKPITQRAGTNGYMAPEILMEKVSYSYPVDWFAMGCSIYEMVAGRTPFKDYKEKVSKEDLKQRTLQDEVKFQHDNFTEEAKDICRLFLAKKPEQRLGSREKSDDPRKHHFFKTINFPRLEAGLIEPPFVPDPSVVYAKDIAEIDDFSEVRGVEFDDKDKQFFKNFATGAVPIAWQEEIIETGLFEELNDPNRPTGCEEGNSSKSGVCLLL
The settings on record: at 1 µM.

Test [9] addresses T2, Rhodopsin kinase GRK7 (Homo sapiens). The following applies: at 10 µM.
For test [10], the target named is Glycogen synthase kinase-3 beta (Homo sapiens) (UniProt P49841). The following applies: at 1 µM.
Chain of Glycogen synthase kinase-3 beta (Homo sapiens) (P49841 whole entry, looked up): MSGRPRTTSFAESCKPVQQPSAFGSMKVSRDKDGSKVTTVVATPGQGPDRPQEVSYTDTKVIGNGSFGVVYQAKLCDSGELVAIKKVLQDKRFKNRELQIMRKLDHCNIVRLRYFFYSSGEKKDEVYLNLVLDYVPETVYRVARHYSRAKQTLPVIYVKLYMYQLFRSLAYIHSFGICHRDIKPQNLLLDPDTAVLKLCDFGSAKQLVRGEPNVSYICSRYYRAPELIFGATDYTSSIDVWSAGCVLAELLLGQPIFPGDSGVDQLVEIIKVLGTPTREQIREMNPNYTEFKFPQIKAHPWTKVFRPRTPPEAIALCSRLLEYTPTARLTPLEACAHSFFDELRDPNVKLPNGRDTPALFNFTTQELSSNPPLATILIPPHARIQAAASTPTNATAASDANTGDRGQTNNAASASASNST
For test [11] the target is unchanged. The settings on record: at 10 µM.
The target of test [12] is Homeodomain-interacting protein kinase 1 (Homo sapiens) (UniProt Q86Z02). The settings on record: at 1 µM.
Chain of Homeodomain-interacting protein kinase 1 (Homo sapiens) (Q86Z02 whole entry, looked up): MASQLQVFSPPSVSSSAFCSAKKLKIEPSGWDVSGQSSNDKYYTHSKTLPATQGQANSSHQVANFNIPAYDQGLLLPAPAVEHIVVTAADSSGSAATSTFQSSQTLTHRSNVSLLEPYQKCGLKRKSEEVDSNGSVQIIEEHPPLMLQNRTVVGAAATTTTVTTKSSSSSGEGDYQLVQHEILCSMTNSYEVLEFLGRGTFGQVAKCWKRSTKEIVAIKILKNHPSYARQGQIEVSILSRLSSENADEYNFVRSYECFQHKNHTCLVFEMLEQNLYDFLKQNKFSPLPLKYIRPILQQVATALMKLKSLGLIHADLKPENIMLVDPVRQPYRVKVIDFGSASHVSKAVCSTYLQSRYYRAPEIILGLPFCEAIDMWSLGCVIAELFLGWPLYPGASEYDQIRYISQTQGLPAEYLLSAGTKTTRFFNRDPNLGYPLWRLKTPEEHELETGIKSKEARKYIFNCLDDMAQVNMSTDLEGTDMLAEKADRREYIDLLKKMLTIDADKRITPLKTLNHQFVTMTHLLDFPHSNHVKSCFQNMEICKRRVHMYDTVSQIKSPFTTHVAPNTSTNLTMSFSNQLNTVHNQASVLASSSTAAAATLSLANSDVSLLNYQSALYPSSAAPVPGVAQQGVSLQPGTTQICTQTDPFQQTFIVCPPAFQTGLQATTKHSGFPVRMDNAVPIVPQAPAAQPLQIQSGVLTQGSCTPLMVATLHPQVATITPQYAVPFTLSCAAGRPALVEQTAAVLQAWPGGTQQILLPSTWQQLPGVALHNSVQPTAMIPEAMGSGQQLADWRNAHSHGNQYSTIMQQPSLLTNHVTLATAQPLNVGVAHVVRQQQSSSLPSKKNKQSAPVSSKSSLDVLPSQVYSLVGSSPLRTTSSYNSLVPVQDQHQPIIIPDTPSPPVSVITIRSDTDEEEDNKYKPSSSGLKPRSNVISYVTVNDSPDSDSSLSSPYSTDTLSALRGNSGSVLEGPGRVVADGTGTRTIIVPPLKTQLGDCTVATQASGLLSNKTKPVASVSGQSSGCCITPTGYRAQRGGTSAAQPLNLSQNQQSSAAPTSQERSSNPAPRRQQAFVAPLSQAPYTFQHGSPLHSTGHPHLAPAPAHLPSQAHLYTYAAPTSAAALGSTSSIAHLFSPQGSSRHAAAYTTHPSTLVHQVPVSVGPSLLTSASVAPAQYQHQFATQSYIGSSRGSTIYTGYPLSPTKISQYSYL
Test [13] has the same target. The following applies: at 10 µM.
Test [14] concerns the target Homeodomain-interacting protein kinase 2 (Homo sapiens) (UniProt Q9H2X6). The following applies: at 1 µM.
Test [15] has the same target. The settings on record: at 10 µM.
Test [16] addresses Tyrosine-protein kinase Fyn (Homo sapiens) (UniProt P06241). The settings on record: at 1 µM.
The target of test [17] is G protein-coupled receptor kinase 5 (Homo sapiens) (UniProt P34947). The settings on record: at 10 µM.
Chain of G protein-coupled receptor kinase 5 (Homo sapiens) (P34947 whole entry, looked up): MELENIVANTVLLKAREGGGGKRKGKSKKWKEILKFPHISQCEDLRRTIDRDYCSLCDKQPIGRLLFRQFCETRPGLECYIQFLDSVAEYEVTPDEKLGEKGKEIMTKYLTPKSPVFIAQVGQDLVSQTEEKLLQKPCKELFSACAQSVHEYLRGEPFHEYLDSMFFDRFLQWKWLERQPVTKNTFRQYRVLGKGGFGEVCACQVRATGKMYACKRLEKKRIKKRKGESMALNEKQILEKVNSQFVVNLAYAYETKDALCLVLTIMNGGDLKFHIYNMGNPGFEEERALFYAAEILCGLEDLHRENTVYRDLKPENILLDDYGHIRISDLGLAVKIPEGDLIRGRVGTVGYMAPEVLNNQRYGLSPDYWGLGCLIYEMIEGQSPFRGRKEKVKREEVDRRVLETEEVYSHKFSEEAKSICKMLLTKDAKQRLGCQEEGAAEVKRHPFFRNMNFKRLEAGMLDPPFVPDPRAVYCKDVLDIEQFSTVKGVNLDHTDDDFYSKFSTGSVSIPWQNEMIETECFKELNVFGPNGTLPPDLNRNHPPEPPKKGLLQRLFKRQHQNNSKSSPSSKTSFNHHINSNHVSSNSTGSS
Test [18] addresses Glycogen synthase kinase-3 alpha (Homo sapiens) (UniProt P49840). The following applies: at 10 µM.
In test [19] the target is Homeodomain-interacting protein kinase 3 (Homo sapiens) (UniProt Q9H422). The settings on record: at 1 µM.
Test [20] concerns the target Glycogen synthase kinase-3 alpha (Homo sapiens) (UniProt P49840). The settings on record: at 1 µM.

Chain of Tyrosine-protein kinase Fyn (Homo sapiens) (P06241 2-537 limits assumed): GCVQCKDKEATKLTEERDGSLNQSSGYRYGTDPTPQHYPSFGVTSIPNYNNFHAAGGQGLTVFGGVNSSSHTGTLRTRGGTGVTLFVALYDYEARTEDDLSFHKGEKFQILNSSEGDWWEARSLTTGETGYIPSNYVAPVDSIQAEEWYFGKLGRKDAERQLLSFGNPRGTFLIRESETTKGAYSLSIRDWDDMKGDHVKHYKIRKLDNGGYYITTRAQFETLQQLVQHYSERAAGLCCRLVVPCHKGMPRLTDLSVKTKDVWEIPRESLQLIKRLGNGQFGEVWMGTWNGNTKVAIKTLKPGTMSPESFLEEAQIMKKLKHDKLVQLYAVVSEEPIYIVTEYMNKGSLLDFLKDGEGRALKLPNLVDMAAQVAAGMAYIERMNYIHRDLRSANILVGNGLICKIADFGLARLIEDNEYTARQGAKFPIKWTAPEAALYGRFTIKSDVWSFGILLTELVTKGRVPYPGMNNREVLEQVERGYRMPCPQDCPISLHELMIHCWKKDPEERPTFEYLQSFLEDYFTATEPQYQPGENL
Chain of Glycogen synthase kinase-3 alpha (Homo sapiens) (P49840 2-483 limits assumed): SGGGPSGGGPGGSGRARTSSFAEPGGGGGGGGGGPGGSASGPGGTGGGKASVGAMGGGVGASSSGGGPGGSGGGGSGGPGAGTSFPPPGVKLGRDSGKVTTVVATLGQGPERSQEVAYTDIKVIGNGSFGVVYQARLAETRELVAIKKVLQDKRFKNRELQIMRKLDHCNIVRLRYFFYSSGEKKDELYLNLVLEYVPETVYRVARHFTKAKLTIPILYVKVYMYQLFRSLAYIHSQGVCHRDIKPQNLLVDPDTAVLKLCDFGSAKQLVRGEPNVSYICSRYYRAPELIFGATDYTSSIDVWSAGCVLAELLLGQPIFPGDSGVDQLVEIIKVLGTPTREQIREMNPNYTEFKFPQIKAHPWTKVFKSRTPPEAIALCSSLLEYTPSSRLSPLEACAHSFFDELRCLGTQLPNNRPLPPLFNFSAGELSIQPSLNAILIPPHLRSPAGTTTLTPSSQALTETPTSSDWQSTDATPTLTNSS
Chain of Vascular endothelial growth factor receptor 3 (Homo sapiens) (P35916 whole entry): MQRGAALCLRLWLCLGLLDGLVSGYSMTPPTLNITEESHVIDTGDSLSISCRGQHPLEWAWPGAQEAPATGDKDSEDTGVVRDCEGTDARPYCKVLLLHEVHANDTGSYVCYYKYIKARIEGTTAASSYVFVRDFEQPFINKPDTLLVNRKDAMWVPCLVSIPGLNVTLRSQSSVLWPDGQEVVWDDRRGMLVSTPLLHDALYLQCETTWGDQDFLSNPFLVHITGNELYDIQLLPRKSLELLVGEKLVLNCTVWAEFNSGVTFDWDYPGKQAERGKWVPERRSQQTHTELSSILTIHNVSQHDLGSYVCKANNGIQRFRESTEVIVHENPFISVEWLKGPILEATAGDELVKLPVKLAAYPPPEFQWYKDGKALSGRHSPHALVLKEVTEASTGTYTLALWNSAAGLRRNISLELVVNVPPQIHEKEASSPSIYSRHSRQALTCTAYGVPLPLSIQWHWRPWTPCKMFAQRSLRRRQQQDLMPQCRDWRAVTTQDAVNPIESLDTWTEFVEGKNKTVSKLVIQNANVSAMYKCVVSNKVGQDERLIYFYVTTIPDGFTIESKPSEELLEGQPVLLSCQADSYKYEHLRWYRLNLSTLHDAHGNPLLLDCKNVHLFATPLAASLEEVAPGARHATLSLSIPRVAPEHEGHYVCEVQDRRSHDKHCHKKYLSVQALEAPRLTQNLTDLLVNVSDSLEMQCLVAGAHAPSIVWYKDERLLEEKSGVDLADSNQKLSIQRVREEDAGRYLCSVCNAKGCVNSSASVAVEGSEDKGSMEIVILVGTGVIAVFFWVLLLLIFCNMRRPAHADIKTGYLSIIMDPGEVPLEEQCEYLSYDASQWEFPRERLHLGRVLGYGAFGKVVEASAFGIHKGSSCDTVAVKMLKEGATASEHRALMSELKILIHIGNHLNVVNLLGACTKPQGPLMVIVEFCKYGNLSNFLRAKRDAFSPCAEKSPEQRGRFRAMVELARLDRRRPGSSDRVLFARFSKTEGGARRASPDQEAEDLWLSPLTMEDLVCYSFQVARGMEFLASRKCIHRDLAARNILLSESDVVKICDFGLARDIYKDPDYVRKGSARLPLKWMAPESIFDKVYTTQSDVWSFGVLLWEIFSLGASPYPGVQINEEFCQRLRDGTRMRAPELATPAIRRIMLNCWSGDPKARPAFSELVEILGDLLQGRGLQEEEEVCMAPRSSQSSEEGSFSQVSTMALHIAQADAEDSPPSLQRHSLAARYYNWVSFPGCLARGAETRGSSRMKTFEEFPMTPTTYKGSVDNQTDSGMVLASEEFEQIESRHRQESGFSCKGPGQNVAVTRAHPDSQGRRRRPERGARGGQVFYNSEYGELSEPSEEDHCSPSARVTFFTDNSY

Turning to `N#CC(C#N)=C(N)/C(C#N)=C/c1ccc(O)cc1`, the residual activity worked out at 95% in [1]; 79% in [2]; 86% in test [3]; 91% in test [4]; 84% in test [5]; 61% in test [6]. The residual activity in test [7] amounted to 95%; in test [8], 98%; in test [9] it was 91%; in test [10] it was 83%; in [11], 88%; in test [12], 97%. For the same compound, the residual activity in test [13] stood at 99%; in [14], 91%; in test [15] it was 78%.

In the case of `c1ccc2c(-c3ccncc3)c[nH]c2c1`, the residual activity in [1] was 60%; in [2], 110%; in test [3], 92%; in test [16] it was 89%; in test [4], 78%; in [5], 86%. Also, the residual activity in test [6] was found to be 50%; in test [17], 97%; in [7], 83%; in test [8], 96%; in test [9], 79%; in test [18] it was 135%. Besides, the residual activity in [10] is 94%; in [11], 88%; in test [12], 95%; in test [13] it was 98%; in test [14], 100%; in test [15] it was 85%. For the same compound, the residual activity in test [19] was 95%.

For `c1ccc(-c2n[nH]c3c2oc2ccccc23)cc1`, the residual activity in test [1] came to 1%; in [2], 6%; in test [3], 1%; in test [16], 86%; in [4] it was 51%; in [5], 84%. For the same compound, the residual activity in [6] came to 30%; in test [17], 94%; in [7], 86%; in test [8] it was 95%; in [9], 64%; in test [10], 95%. Besides, the residual activity is 67% in test [11], 98% in test [14], 58% in [15] and 92% in [19].

Regarding `Oc1ccc(Nc2nc(-c3ccc(Cl)cc3)cs2)cc1`, the residual activity in test [1] was determined as 21%; in test [2], 72%; in test [3], 43%; in [16], 87%; in [4], 68%; in test [5] it was 97%. Moreover, the residual activity in [6] is 60%; in test [17] it was 100%; in test [7] it was 102%; in [8], 103%; in test [9], 103%; in test [20], 97%. Besides, the residual activity stood at 88% in [18]; 131% in test [10]; 114% in test [11]; 95% in test [13]; 92% in [14]; 89% in test [15]. Further, the residual activity in [19] turned out to be 105%.

For the compound `Cc1cncc2cccc(S(=O)(=O)N3CCCN(C(=O)CN)C[C@H]3C)c12`, the residual activity in test [1] was found to be 51%; in test [2], 73%; in test [3] it was 78%; in test [16], 93%; in [4], 78%; in test [5], 82%. In addition, the residual activity turned out to be 46% in test [6]; 68% in test [17]; 51% in [7]; 79% in test [8]; 28% in test [9]; 94% in test [12].

Consider `Nc1ccc2ncnc(NCCc3ccc(Oc4ccccc4)cc3)c2c1`, for which the residual activity in test [1] was determined as 6%; in [2] it was 72%; in test [16], 75%; in [4] it was 66%; in test [5] it was 72%; in test [6], 68%. The residual activity in [17] came out at 97%; in test [7] it was 95%; in test [8], 110%; in test [9] it was 88%; in [20] it was 94%; in [18], 89%. The residual activity stood at 103% in [10]; 119% in [11]; 115% in [12]; 97% in test [13]; 77% in test [14]; 70% in test [15]. Moreover, in test [19], the residual activity was determined as 92%.

On to `Cc1cc(Nc2nc(-c3ccccc3)nc3ccccc23)n[nH]1`, for which the residual activity in test [1] is 1%; in test [2], 4%; in test [3], 0%; in [16] it was 2%; in [4], -2%; in [5], 38%. The residual activity in [6] is 6%; in test [7] it was 65%; in [8], 55%; in [9] it was 14%; in [20], 9%; in test [18], 3%. Moreover, the residual activity in test [10] came out at 20%; in test [11], 10%; in test [12], 95%; in test [13], 35%; in [14], 64%; in test [15], 13%.
